TRPM1 prom inh: inhibitors of MITF-dependent TRPM1 promoter reporter, primary screen, cell-based, SK-MEL-5, single point, luciferase; SK-MEL-5 TRPM1 promoter luciferase, 24 h; inhibition, % at 12.5 µM; actives 0.83% (n = 330,000); AID 488899, 2010;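 active = mean inhibition across replicates of 60% or more, whatever share of single replicates reaches that level; inconclusive = some that reach 60%, reason not given; inactive = mean inhibition across replicates below 60%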
TWEAK-Fn14 inh: inhibitors of TWEAK-Fn14 signaling, primary screen, luciferase reporter cells, uHTS; TWEAK-stimulated Fn14 reporter cells, luciferase luminescence, 8 h; inhibition, % at 10 µM; actives 2% (n = 360,000); in the data active = inhibition above about 50%
Peg3 prom inh: Peg3 promoter-driven luciferase inhibitors, primary screen, cell-based, HeLa, luciferase luminescence. HeLa PEG-Prom luciferase reporter, overnight. inhibition, % at 20 µM. actives 1.7% (n = 360,000). AID 588405, 2011;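 active = inhibition of at least 50% at 20 µM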
Shn3 3UTR inh: reduction of Shn3 3'UTR firefly luciferase signal, primary screen, Schnurri-3 inhibitor project, cell-based, Clone20 osteoblasts, set 2. Clone20 osteoblast Shn3 3'UTR firefly luciferase, 24 h. inhibition, % at 12.5 µM. actives 0.52% (n = 360,000). AID 588674, 2011;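 active = mean inhibition of at least 75% with every replicate also reaching 75%; inconclusive = mean inhibition at least 75% but some replicate below; inactive = mean inhibition below 75%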;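 note: 0% = median of neutral control wells and 100% = pilot-screen positive control compound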
TROY signal inh: inhibitors of TROY-driven NF-kB signaling, primary screen, Q293 LMP1-TROYcd cells, NF-kB luciferase, uHTS; Q293 LMP1-TROYcd NF-kB luciferase reporter, 4 h; inhibition, % at 10 µM; actives 0.98% (n = 360,000); AID 1347056, 2019;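 active = compounds whose plate-normalised and pattern-corrected inhibition of the luciferase reporter signal at the single screening dose is 50% or more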
LMP1 NFkB inh: EBV LMP1-driven NF-kappaB luciferase reporter inhibitors, primary screen, cell-based, luminescence, single point. AID 504558, 2011. actives 0.69% (n = 350,000). inhibition, % at 12.5 µM. LMP1-induced NF-kappaB luciferase reporter cells; in the data active = inhibition above about 41%; inconclusive = no clear call, values can overlap the other calls;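 note: 0% = neutral control wells and 100% = reference inhibitor control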
Starred values were filed as active, the others as inactive; ? = inconclusive; · = no result given. Shown are actives, neighbours in structure and some others; about 4.1% of the full set was active somewhere.

SMILES	TRPM1 prom inh	TWEAK-Fn14 inh	Peg3 prom inh	Shn3 3UTR inh	TROY signal inh	LMP1 NFkB inh
CCOC(=O)[C@]12CCC=C1N(Cc1cccc3ccccc13)C(=O)[C@H](CC(=O)NCc1ccc(OC)c(OC)c1)C2	·	61*	·	·	34	·
O=C1C(C=Nc2ccc(F)cc2)=C(O)c2ccccc21	-12	80*	-5	-40	35	-36
O=C(c1cccc(C(F)(F)F)c1)N1CCC(=O)N(C(CO)Cc2ccccc2)CC1 (configuration not stated)	-4	1	5	-11	4	-4
O=C(c1cc2cc(Br)ccc2s1)N1CCOCC1	-9	-15	-2	1	-6	0
Cc1ccccc1NS(=O)(=O)c1ccc(C(=O)NCC(c2ccco2)N2CCCCC2)cc1 (configuration not stated)	8	2	5	20	-6	13
N#CC1=C(N)N(c2ccc(Br)cc2)C2=C(C(=O)CCC2)C1c1cccnc1 (configuration not stated)	-2	-1	25	8	-4	0
Cc1cc(F)ccc1S(=O)(=O)Nc1ccccc1C(=O)Nc1ccccc1-c1nc2ccccc2[nH]1	?	102*	96*	91*	70*	-18
CCCOc1ccc(C(=O)C(CN2CCCC2)c2ccccc2)cc1 (configuration not stated)	77*	33	108*	95*	16	-36
CC(C)(C)c1cc(C(=O)N/N=C/c2ccccc2O)n(-c2ccccc2)n1	48	-3	50*	91*	9	9
CCC(=O)NC(c1ccc(OC)cc1)c1cc(Cl)c2cccnc2c1O (configuration not stated)	50	9	48	60	-13	38
O=C(/C=C/c1ccc(N2CCCCC2)c([N+](=O)[O-])c1)c1ccc(S(=O)(=O)N2CCCC2)cc1	-2	15	55*	61	13	6
O=[N+]([O-])c1ccc(NC(=S)NCCc2ccc(F)cc2)cc1	6	66*	26	49	27	-3
COc1ccc(CCNC(=O)CSc2nnnn2-c2ccc(OC)c(OC)c2)cc1OC	10	0	9	0	12	5
Clc1ccccc1C1=Nn2c(nnc2-c2ccncc2)SC1	-18	64*	2	0	49	56*
O=C(CCCN1C(=O)/C(=C/c2ccccc2Cl)SC1=S)NNC(=O)c1cccnc1	17	87*	23	9	77*	-21
COc1ccc(OCCN2CCN(C(=O)c3ccc(OC)cc3)CC2)cc1	-4	-5	5	13	2	14
CN1CCN(c2ccccc2NC(=O)c2ccc([N+](=O)[O-])o2)CC1	79*	8	61*	14	-4	-7
CCS(=O)(=O)c1ccc2oc(SCC(=O)N3CCCCC3)nc2c1	8	1	8	?	4	11
COc1ccc(C(=O)Nc2ccc3ncccc3c2)cc1	16	75*	-51	7	38	2
O=Cc1s/c(=N\S(=O)(=O)c2ccccc2)n(CCCCl)c1Cl	97*	96*	109*	93*	35	3
CCCOc1ccc(-c2nc(SCc3ccccc3)[nH]c(=O)c2C#N)cc1OC	0	-24	22	17	51*	10
CCOC(=O)c1ccc(NC(=O)COc2ccccc2CNCCc2ccccc2)cc1	-2	-14	98*	0	-3	-55
Cc1oc(-c2cccs2)nc1CNC[C@H]1O[C@@H](n2cnc(C(N)=O)n2)[C@H](O)[C@@H]1O	7	15	-2	-15	12	3
Cn1c(SSc2ccc(-c3cccnc3)n2C)ccc1-c1cccnc1	37	69*	6	16	49	6
COc1ccc(CNC(=O)c2ccc3ccccc3n2)cc1OC	20	54*	2	56	7	9
SMILES	TRPM1 prom inh	TWEAK-Fn14 inh	Peg3 prom inh	Shn3 3UTR inh	TROY signal inh	LMP1 NFkB inh
CSc1ncccc1C(=O)N1CCCC(N2CCN(c3ccccc3F)CC2)C1 (configuration not stated)	7	3	7	4	7	-12
CC(=O)NC(CC(=O)Nc1ccc2c(c1)OCCO2)c1ccccc1 (configuration not stated)	-18	-1	-99	-54	-12	-5
COc1ccc(S(=O)(=O)N(C)c2ccc(C(=O)N3CCCCC3)cc2)cc1	16	-6	22	64	9	1
COc1ccc(N2C(=O)CC(Sc3nnnn3-c3ccc(F)cc3)C2=O)cc1 (configuration not stated)	22	-12	114*	73	-7	6
Cc1csc2c(N3CCN(C(=S)Nc4ccc(C(F)(F)F)cc4)CC3)ncnc12	6	26	4	18	7	-3
CCOc1ccccc1NC(=O)N1CCCc2ccccc21	7	16	14	9	75*	9
O=C(Nc1cccc(O)c1)c1cccc(S(=O)(=O)Nc2cccc(O)c2)c1	3	-5	1	-1	9	49*
COCCn1c(C)cc(C(=O)COC(=O)c2ccc3ncsc3c2)c1C	-49	0	-205	-48	-9	-14
Cc1n[nH]c(=S)n1/N=C/c1c(O)ccc2ccccc12	18	1	57*	4	22	1
CCOC(=O)c1c(C)[nH]c(C)c1C(=O)COC(=O)/C=C/c1ccccc1[N+](=O)[O-]	15	0	3	22	-1	7
CN1CCN(C(=O)C(N)Cc2ccccc2)CC1 (configuration not stated)	0	2	3	-4	7	-3
c1ccc(COc2ccc(Nc3ncnc4nc[nH]c34)cc2)cc1	-78	1	-219	-34	-17	-36
CC(=O)NC(NC(=S)Nc1ccc(N=Nc2ccccc2)cc1)C(Cl)(Cl)Cl (configuration not stated)	-3	63*	-44	25	-19	5
CC(=O)Nc1ccc(NC(=O)CN(C)CC(=O)Nc2ccccc2Br)cc1	16	-1	13	-7	8	5
Oc1[nH]c2ccccc2c1N=Nc1ccccc1Cl	-14	-19	-106	-52	-26	-37
COC(=O)C(CSCc1ccccc1)NC(=O)CSc1nc(N)cc(=O)[nH]1 (configuration not stated)	-8	1	15	-5	3	-3
COc1cc(/C=C(\C#N)C(=O)N2CCOCC2)ccc1OCc1ccccc1	-51	-19	-177	-54	-27	-7
